Consider five compounds from PubChem BioAssay.

Active and inactive are the calls of the source.

The test system of test [1] is PRMT1 (protein arginine N-methyltransferase 1). Put plainly: PRMT1 binders on small-molecule microarrays, primary screen, biochemical, small-molecule microarray, 635 nm fluorescence (AID 1088).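 Also: binding of Prmt1 protein to compounds spotted on small-molecule microarray slides.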 The conditions noted are these: small-molecule microarray binding, higher = more signal.
Test [2] is described as follows: yeast growth modulation, basal conditions, primary screen, YJM789 clinical isolate, OD600, 24 h (AID 1089).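 Also: growth of clinical yeast isolate S. cerevisiae YJM 789 seeded 1000 cells per well; test concentration not given here.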 Conditions: S. cerevisiae YJM789 growth, higher = more signal, called active from +8 up or from −8 down.
Test [3] in a line: fission yeast growth modulation, primary screen, strain 972, OD600, 24 h, no modulator (AID 1090).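 Also: basal condition with compound alone and no growth modifier present; test concentration not given here.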 Conditions: S. pombe 972 growth, higher = more signal, called active from +8 up or from −8 down.
Test [4] in a line: S. cerevisiae growth modulation with rapamycin, primary screen, strain BY4716, OD600, 96 h (AID 1091). Also: test concentration not given here. Conditions: higher = more signal, called active from +8 up or from −8 down.
For test [5], the target named is Torsin-1A-interacting protein 2 (Homo sapiens) (UniProt Q8NFQ8). The test can be described thus: LULL1 binders on small-molecule microarray, primary screen, cell lysate, human LULL1 lysate, 635/667 nm fluorescence (AID 1092).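 Also: probe is lysate of COS7 cells overexpressing human LULL1; score merges per-feature 667 nm fluorescence with signal-to-noise.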 The conditions noted are these: hLULL1 lysate binding, 635 nm fluorescence, higher = more signal.
Torsin-1A-interacting protein 2 (Homo sapiens), sequence (Q8NFQ8 whole entry, looked up): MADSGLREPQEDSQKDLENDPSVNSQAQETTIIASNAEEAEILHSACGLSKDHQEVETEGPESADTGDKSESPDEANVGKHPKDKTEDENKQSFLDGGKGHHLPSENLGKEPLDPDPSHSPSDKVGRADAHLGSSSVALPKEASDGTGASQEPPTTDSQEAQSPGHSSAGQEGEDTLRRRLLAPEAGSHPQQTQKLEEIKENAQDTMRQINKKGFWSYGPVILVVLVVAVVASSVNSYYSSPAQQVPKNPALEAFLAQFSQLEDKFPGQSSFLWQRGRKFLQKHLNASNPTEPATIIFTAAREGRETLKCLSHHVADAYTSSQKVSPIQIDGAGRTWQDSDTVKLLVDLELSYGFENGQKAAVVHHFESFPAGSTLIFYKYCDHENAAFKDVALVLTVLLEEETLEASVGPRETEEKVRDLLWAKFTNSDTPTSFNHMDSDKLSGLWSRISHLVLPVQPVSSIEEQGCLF
A short description of test [6]: E. coli growth modulation, two-sided OD650, primary screen, E. coli filamentation project, strain DRC41, 24 h (AID 1093).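 Also: MC1000 strain lacking acrAB efflux and sulA so SOS filamentation is blocked; test concentration not given here.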 Conditions: OD650, 24 h, higher = more signal, called active from +8 up or from −8 down.
A short description of test [7]: small-molecule microarray binders of probe aLefty2, primary screen, biochemical, biotinylated probe, 635/667 nm fluorescence (AID 1094).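 Also: score merges spot fluorescence near 667 nm with spot signal-to-noise ratio.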 Conditions: higher = more signal.
Test [8] deals with Noggin (protein binding on small-molecule microarray). Put plainly: Noggin binders on small-molecule microarray, primary screen, biochemical, 635/667 nm fluorescence (AID 1095).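 Also: score merges 667 nm feature fluorescence with signal to noise over triplicate slides.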 Conditions: 635 nm fluorescence, higher = more signal.
The target in test [9] is Neurogenic locus notch homolog protein 3 (Homo sapiens) (UniProt Q9UM47). Put plainly: NOTCH3 binders on small-molecule microarray, primary screen, biochemical, 635/667 nm fluorescence (AID 1096). Conditions: NOTCH3 binding, 635 nm fluorescence, higher = more signal.
Neurogenic locus notch homolog protein 3 (Homo sapiens), sequence (Q9UM47 whole entry, looked up): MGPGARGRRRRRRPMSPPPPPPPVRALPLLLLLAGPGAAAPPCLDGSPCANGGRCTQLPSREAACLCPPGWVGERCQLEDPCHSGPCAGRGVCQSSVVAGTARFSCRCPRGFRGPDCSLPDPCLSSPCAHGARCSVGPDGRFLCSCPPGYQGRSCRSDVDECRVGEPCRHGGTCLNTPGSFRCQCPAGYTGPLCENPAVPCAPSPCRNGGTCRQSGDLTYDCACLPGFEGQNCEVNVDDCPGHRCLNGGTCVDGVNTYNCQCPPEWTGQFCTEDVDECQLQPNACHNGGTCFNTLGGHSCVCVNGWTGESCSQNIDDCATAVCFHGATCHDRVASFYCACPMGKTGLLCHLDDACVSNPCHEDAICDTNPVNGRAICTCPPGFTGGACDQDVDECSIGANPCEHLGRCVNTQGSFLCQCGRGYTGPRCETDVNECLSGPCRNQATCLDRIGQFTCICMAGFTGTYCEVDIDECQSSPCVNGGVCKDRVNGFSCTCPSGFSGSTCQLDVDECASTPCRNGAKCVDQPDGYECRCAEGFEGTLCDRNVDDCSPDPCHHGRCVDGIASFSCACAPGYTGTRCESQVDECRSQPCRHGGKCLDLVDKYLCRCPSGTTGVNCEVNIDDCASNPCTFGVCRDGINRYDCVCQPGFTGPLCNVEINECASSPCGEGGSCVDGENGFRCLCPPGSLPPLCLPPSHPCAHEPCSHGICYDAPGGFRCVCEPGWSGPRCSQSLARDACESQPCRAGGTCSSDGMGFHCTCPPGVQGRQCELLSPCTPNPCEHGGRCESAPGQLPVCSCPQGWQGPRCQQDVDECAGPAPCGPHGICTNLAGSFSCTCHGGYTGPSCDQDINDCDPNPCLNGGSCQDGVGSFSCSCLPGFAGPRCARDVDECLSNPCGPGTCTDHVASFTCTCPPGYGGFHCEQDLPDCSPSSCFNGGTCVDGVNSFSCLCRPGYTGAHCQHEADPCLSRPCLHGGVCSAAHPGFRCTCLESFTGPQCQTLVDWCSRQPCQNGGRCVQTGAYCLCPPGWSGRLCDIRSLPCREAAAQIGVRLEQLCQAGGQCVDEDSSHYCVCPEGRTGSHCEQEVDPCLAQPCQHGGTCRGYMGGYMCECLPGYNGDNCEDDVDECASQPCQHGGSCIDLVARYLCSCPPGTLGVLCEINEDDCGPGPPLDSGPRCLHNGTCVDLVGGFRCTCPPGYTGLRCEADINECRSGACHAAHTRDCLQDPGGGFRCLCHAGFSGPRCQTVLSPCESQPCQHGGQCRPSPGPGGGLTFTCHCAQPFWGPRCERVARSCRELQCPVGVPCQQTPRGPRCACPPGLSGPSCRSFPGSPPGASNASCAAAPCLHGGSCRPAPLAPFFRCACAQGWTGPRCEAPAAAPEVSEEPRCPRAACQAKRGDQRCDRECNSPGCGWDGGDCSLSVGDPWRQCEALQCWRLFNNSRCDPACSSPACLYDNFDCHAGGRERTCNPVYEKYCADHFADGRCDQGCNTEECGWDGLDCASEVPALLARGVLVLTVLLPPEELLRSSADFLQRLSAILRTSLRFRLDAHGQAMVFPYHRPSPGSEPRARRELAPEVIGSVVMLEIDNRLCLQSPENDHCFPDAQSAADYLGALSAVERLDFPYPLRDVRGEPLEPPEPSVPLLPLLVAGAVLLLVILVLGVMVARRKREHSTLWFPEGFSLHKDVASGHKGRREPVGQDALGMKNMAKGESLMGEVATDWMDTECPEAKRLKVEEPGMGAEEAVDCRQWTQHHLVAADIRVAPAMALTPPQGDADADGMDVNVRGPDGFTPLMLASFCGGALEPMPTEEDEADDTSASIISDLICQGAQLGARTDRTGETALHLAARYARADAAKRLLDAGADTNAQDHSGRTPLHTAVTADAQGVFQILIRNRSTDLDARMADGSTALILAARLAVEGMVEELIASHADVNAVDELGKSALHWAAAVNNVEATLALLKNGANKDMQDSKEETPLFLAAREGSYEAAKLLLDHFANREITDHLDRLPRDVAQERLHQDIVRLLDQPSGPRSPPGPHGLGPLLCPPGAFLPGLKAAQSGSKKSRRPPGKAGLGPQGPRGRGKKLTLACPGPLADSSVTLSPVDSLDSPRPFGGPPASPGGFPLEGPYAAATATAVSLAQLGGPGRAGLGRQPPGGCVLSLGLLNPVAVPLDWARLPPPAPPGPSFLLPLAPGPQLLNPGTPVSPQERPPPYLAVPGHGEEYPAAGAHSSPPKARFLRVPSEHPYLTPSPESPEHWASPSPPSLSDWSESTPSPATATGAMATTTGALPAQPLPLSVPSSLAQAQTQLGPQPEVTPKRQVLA
Test [10] is described as follows: small-molecule microarray binders of probe aEGFR, primary screen, biochemical, biotinylated probe, 635/667 nm fluorescence (AID 1097).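 Also: probe is a biotinylated anti-EGFR antibody binding compounds printed on slides; score combines fluorescence near 667 nm and signal to noise of each spot.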 Conditions: higher = more signal.
Test [11] relates to Plasmodium falciparum Sir2 (PF13_0152, Sir2A). Put plainly: pfSir2 binders on small-molecule microarrays, primary screen, biochemical, small-molecule microarray, 635 nm fluorescence (AID 1098).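 Also: score merges spot fluorescence intensity with its signal-to-noise ratio.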 The conditions noted are these: small-molecule microarray binding, fluorescence 635 nm; higher = more signal.
Test [12] in a line: small-molecule microarray binders of probe aDKK1, primary screen, biochemical, biotinylated probe, 635/667 nm fluorescence (AID 1099).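 Also: score merges 667nm spot fluorescence with signal to noise across triplicate slides; reference of the scale not given here.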 Conditions: higher = more signal.
A short description of test [13]: small-molecule microarray binders of probe aCHRDL2, primary screen, biochemical, biotinylated probe, 635/667 nm fluorescence (AID 1100). The conditions noted are these: higher = more signal.
The nature of test [14]: splicing luciferase reporter signal modulators, primary screen, spliceosome inhibition project, cell-based, HEK293, splice +/- reporter (AID 1101).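 Also: HEK293 cells carrying a splicing-competent luciferase reporter gene; test concentration not given here.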 Conditions: luminescence, 24 h, higher = more signal, called active from +8 up or from −8 down. In general terms: In a reporter assay the amount or activity of a reporter protein is the signal.
In test [15] the target is Fibroblast growth factor 10 (Homo sapiens) (UniProt O15520). The test can be described thus: FGF10 binders on small-molecule microarrays, primary screen, biochemical, small-molecule microarray, 635 nm fluorescence (AID 1102). The conditions noted are these: FGF10 binding, fluorescence 635 nm, higher = more signal.
Fibroblast growth factor 10 (Homo sapiens), sequence (O15520 whole entry, looked up): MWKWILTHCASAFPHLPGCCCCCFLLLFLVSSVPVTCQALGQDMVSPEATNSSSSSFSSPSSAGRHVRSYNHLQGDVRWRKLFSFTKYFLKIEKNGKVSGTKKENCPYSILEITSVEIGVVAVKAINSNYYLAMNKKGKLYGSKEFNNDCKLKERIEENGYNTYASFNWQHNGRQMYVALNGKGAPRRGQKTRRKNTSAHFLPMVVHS
Test [16] deals with glycogen synthase kinase-3 (GSK3A per assay name; protocol says GSK3B). The test can be described thus: GSK3 binders on small-molecule microarrays, primary screen, biochemical, small-molecule microarray, 635 nm fluorescence, GSK3A (AID 1103). Also: the record names both GSK3A and GSK3B. Conditions: small-molecule microarray binding, fluorescence 635 nm; higher = more signal.
Test [17] concerns the target Epidermal growth factor receptor (Homo sapiens) (UniProt P00533). Put plainly: EGFR binders on small-molecule microarrays, primary screen, biochemical, small-molecule microarray, 635 nm fluorescence (AID 1104).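 Also: score merges 667 nm emission intensity with spot signal to noise over triplicate slides.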 Conditions: EGFR binding, higher = more signal.
The target in test [18] is Follistatin-related protein 3 (Homo sapiens) (UniProt O95633). The test can be described thus: FSTL3 binders on small-molecule microarrays, primary screen, biochemical, small-molecule microarray, 635 nm fluorescence (AID 1105).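 Also: score merges emission near 667 nm and signal to noise per printed spot across three slides.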 The conditions noted are these: FSTL3 binding, higher = more signal.
Follistatin-related protein 3 (Homo sapiens), sequence (O95633 whole entry, looked up): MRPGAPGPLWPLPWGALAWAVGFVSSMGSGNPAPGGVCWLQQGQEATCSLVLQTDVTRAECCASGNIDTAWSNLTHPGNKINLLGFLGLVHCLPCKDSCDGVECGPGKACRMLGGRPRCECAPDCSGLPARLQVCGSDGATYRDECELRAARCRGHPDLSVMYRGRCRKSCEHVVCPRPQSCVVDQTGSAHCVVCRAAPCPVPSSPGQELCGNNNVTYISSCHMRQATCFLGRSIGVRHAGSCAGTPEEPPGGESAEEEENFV
Test [19] has as its target Dickkopf-related protein 1 (Homo sapiens) (UniProt O94907). Put plainly: DKK1 binders on small-molecule microarrays, primary screen, biochemical, small-molecule microarray, 635 nm fluorescence scan (AID 1106).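 Also: score merges emission near 667 nm with signal to noise over three replicate slides.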 Conditions: DKK1 binding, higher = more signal.
Test [20] relates to Inhibin beta A chain (activin A). The test can be described thus: INHBA (activin A) binders on microarrays, primary screen, biochemical, small-molecule microarray, 635 nm fluorescence scan (AID 1107).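 Also: mouse activin A protein probed at 4.33 µg/mL on printed slides; score merges bound-protein fluorescence near 667 nm with spot signal-to-noise.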 Conditions: small-molecule microarray binding, higher = more signal.

Epidermal growth factor receptor (Homo sapiens), sequence (P00533 whole entry, looked up): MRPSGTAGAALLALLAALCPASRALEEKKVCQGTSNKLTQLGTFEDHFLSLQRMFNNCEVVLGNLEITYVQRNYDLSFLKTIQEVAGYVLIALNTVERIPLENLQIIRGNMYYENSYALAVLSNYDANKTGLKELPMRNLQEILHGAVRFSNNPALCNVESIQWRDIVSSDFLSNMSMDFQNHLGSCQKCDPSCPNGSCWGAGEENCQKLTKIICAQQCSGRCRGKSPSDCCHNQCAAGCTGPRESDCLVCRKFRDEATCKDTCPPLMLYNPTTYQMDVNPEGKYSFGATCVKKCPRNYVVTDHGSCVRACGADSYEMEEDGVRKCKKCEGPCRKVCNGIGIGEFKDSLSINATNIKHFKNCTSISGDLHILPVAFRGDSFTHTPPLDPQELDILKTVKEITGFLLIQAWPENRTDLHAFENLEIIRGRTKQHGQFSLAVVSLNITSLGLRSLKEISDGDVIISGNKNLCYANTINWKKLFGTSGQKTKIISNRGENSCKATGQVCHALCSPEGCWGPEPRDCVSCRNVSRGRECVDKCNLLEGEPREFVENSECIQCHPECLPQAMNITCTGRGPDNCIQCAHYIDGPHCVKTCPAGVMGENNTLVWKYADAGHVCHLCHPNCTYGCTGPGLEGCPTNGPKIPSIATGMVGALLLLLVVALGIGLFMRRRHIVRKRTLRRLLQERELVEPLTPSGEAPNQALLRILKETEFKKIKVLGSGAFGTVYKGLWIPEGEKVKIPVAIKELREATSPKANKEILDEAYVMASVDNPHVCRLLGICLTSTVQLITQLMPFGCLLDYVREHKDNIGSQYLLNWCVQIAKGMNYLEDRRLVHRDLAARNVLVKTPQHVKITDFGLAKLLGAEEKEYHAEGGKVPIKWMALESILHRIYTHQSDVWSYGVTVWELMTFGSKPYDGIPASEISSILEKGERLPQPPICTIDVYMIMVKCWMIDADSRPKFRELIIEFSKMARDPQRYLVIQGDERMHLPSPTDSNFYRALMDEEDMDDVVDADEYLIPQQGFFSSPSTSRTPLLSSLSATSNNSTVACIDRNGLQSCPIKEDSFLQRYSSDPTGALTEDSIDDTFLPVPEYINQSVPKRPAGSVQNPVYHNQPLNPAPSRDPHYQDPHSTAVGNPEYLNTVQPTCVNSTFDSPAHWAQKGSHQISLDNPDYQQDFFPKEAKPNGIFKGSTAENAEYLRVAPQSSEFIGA
Dickkopf-related protein 1 (Homo sapiens), sequence (O94907 whole entry, looked up): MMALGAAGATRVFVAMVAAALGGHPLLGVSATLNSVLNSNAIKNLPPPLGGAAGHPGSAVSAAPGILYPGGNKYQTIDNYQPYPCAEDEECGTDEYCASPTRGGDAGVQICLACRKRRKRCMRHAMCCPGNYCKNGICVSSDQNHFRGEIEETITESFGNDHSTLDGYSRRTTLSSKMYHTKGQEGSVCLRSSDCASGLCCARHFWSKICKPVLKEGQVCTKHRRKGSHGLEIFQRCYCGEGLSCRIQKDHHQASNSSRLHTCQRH

Turning to `CCOC(=O)C1=CCC(c2cc3ccccc3[nH]2)NC1` (stereo not given), the composite z-score in [1] is 0.37; in test [5], 2.45; in test [7], 0.389; in test [8], -0.465; in test [9], 0.335; in [10], -0.0065. In addition, the composite z-score in test [11] was 1.47; in test [12] it was 1.1; in [13], 1.31; in [15], 0.0855; in [16], 0.233; in test [17], 0.242. Further, the composite z-score is 0.0799 in [18], -0.494 in [19] and 1.65 in test [20]. Further, the z-score in test [2] was -1.36 (inactive); in test [3] it was -2.39 (inactive); in test [4], 1.42 (inactive); in test [6], -0.0849 (inactive); in test [14], -1.02 (inactive).

With `COCC(=C=CC[C@@H](O)c1ccccc1OCCO)CCO`, the composite z-score was 0.68 in test [1]; 2.36 in test [5]; 0.0378 in test [7]; 0.436 in test [8]; 0.442 in test [9]; -0.0332 in [10]. Besides, the composite z-score was 0.718 in [11]; 0.117 in [12]; 0.09 in [13]; 1.49 in test [15]; -0.0421 in [16]; -0.423 in [17]. Besides, the values for the composite z-score in test [18], in [19] and in test [20] were 0.135, 0.335 and 0.706, respectively. The z-score in test [2] was 0.621 (inactive); in test [3], 0.0008 (inactive); in test [4], 0.199 (inactive); in test [6] it was 0.71 (inactive); in test [14], 0.0385 (inactive).

Regarding `CCc1cc2c(nc1CC)CCN(CCC(C)=NOC(C)CN1CCCc3nc(C)c(C)cc31)C2` (stereo not given), the composite z-score in test [1] was 1.37; in test [5], 1.41; in test [7] it was 0.696; in [8], 1.13; in [9], 0.986; in [10], 0.391. Also, the composite z-score in test [11] is 1.05; in test [12], 0.612; in test [13] it was -0.242; in [15], 1.04; in test [16], 1.06; in test [17], 1.16. The composite z-score was 1.32 in test [18], 1.03 in test [19] and 1.59 in [20]. Also, the z-score in [2] is -2.1 (inactive); in [3], -1.74 (inactive); in test [4], -1.28 (inactive); in [6] it was 0.517 (inactive); in [14], 0.211 (inactive).

With `COC(=O)[C@H](C)NC(=O)[C@@H](C)CO`, the composite z-score in test [1] was 1.46; in [5], 1.68; in [7] it was -0.0607; in test [8] it was 0.67; in test [9], 1.07; in [10] it was -0.0578. The composite z-score in test [11] is 0.241; in test [12], 0.0939; in [13], -0.469; in test [15] it was 0.572; in test [16], 0.844; in test [17], 0.499. For the same compound, the composite z-score in test [18] is 0.258; in test [19], 0.338; in test [20], -0.776. Also, the z-score in [2] was 0.0198 (inactive); in test [3] it was -0.0164 (inactive); in test [4], 0.669 (inactive); in [6], -0.8 (inactive); in test [14], 0.364 (inactive).

For `COCCOC(=O)N1C(=O)[C@@]2(c3cc(C#CCNC(N)=O)ccc31)[C@H](c1ccc(O)cc1)N1[C@H](c3ccccc3)[C@H](c3ccccc3)OC(=O)[C@H]1[C@@H]2C(=O)N1CCCCCCC1`, the composite z-score came to 1.55 in [1]; 0.859 in test [5]; 0.354 in test [7]; 1.28 in test [8]; 1.08 in test [9]; 0.0396 in test [10]. In addition, the composite z-score came out at 1.08 in [11]; 0.614 in test [12]; 0.356 in test [13]; 1.25 in test [15]; 0.43 in [16]; 0.611 in test [17]. For the same compound, the composite z-score in [18] came out at 1.38; in test [19], 0.969; in test [20] it was 0.85. Further, the z-score is 1.2 (inactive) in test [2]; 0.159 (inactive) in [3]; 1.27 (inactive) in test [4]; 0.576 (inactive) in [6]; -0.364 (inactive) in test [14].
